In assay [1] the target is Aldehyde dehydrogenase, mitochondrial (Homo sapiens) (UniProt P05091). As to the kind of experiment: qHTS for Inhibitors of the Aldehyde Dehydrogenase Family (ALDH2) Primary screen (AID 2061308). Also: nearly all actives have a fitted effect of over 55% in size. Background: In qHTS, concentration-response curves come from the screen itself.
In assay [2] the target is Retinaldehyde dehydrogenase 3 (Homo sapiens) (UniProt P47895). As to the kind of experiment: qHTS for Inhibitors of the Aldehyde Dehydrogenase Family (ALDH1A3) Primary screen (AID 2061315).

Records with an inconclusive call do not appear. A call without a number means that no potency is given here. Activity calls are given as the source filed them. Calls follow the shape of the dose curve; as a rule, active = well fitted curve in the direction sought with a large enough effect; inconclusive = small, poorly fitted or top-dose-only effect, or another doubt; inactive = no such curve, though single readings can be large; an effect the other way counts as inactive or inconclusive.

For `COCCNc1nc(C)nc2c1nc(-c1ccccc1)n2CCN1CCCCC1`, the Potency result in assay [1] and in assay [2] was “inactive” each time.

As to `Cc1cc2c(s1)c1cnn(Cc3c(C)cc(F)cc3C)c(=O)c1n2C`, the Potency result in assay [1] and in assay [2] was “inactive” each time.

In the case of `COc1cc([C@H]2O[C@H](c3cc(OC)c4c(c3)OCO4)[C@H](C)[C@H]2C)cc(OC)c1OC`, the Potency result in assay [1] and in assay [2] was “inactive” throughout.

As to `N#CN1CCC(N[S+](=O)([O-])c2cccc(F)c2)CC1`, the Potency entry in assay [1] and in assay [2] was “inactive” throughout.

Consider `Fc1cc(F)cc(Nc2nc(NC3CCCC3)nc(C3CO3)n2)c1` (stereo not given), for which the Potency entry in assay [1] and in assay [2] was “inactive” in each case.

In the case of `C=CCOc1cc(Cl)ccc1C(=O)NCCN(CC)CC`, the Potency entry in assay [1] and in assay [2] was “inactive” in each case.

For the molecule `COc1ccc(CN(Cc2ccccc2)S(=O)(=O)c2ccccc2)cc1COc1ccc(NC(C)=O)cc1`, the Potency entry in assay [1] and in assay [2] was “inactive” throughout.

Turning to `N#CN1CCC(NS(=O)(=O)c2cccc(C(F)(F)F)c2)CC1`, the Potency entry in assay [1] and in assay [2] was “inactive” throughout.

As to `CN(CC1CCCO1)c1ncnc2ccc(-c3ccc4c(c3)OCO4)cc12` (stereo not given), the Potency result in assay [1] and in assay [2] was “inactive” in each case.

With `N#Cc1ccc(S(=O)(=O)N2CCN(S(=O)(=O)c3ccc4c(c3)OCCO4)CC2)cc1`, the Potency entry in assay [1] and in assay [2] was “inactive” throughout.

For `CC(=O)Nc1ccccc1OC1=N[S+](=O)([O-])c2ccccc21`, the Potency result in assay [1] and in assay [2] was “inactive” throughout.

For `COc1ccc(C2=Nn3c(nnc3-c3ccccc3C)SC2)cc1OC`, the Potency entry in assay [1] and in assay [2] was “inactive” each time.

For `O=C(OCC#CCSc1nnc(-c2cccc3ccccc23)o1)c1ccc(F)cc1F`, the Potency result in assay [1] and in assay [2] was “inactive” each time.

Turning to `Cc1ccc(-c2nccc(=O)n2C(C)C(=O)NCCc2ccccc2)cc1` (stereo not given), the Potency result in assay [1] and in assay [2] was “inactive” in each case.

Consider `COc1ccc(-c2nnc3n2N=C(c2ccc(OC)c(OC)c2)CS3)cc1`, for which the Potency result in assay [1] and in assay [2] was “inactive” throughout.

The values above are taken from PubChem BioAssay (NCATS).
